A selection: hits, their analogues and other compounds. The true share with any hit is near 4.8%.
DAX1 inh-1: inhibitors of human orphan nuclear receptor DAX1 (NR0B1); P51843; 340,000 compounds, 0.99% hits; HEK293 Gal4-DAX1 luciferase reporter, luminescence; inhibition, % at 6.75 µM;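 active = inhibition above the mean over all tested compounds plus 3 SD, cut at about 4.2% in these data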;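 also: inhibition shows as a rise in luminescence from relieved DAX1 repression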
NR1D1 modulator: Rev-erb alpha (human) modulation. P20393. Rev-erbα–FITC-DNA binding, fluorescence polarization, 90 min. activity, % at 10 µM. 370,000 compounds, 0.79% hits. AID 1259318;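 active = activity above about 14%, limit read from the data; passing the limit was not always enough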
Target sequence (P20393 whole entry, looked up): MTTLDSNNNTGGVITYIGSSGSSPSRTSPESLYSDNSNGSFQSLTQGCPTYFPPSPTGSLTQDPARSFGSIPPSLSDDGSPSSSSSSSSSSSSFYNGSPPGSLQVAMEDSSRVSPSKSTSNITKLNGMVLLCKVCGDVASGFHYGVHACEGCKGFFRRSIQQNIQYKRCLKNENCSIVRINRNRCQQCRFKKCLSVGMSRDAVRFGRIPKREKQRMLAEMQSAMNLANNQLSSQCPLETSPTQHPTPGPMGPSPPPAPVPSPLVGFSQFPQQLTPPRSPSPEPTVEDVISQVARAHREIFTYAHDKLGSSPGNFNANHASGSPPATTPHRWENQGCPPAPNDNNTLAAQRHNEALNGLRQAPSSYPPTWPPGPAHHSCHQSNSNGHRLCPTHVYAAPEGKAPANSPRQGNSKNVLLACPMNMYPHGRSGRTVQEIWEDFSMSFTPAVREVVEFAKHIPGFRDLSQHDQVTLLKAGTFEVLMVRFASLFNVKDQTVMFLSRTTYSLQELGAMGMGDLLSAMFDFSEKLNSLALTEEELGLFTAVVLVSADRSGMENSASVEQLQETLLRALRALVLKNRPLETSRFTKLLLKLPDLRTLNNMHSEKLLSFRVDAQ
hcDAF-12 act: activators of H. contortus DAF-12 nuclear receptor; HEK293 hcDAF-12 lit1-tk-luc reporter, luminescence; 0% DMSO, 100% Δ7-dafachronic acid; AID 652067; 370,000 compounds, 1.4% hits; activation, % at 6.8 µM;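 active = activation above the mean of all tested compounds plus 3 SD, cut at about 5.5% in these data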
hgDAF12 agonist: activates the H. glycines DAF-12 receptor ligand-binding domain | 370,000 compounds, 1.8% hits | HEK293 GAL4-hgDAF12 UAS-luciferase reporter, agonist luminescence; normalized to butyrate control | AID 687014 | activation, % at 6.8 µM;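 active = activation above a cutoff set at the mean of all screened compounds plus 3 SD, cut at about 10% in these data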
ssDAF-12 act: activates DAF-12 receptor from parasite S. stercoralis | HEK293 ssDAF-12/GRIP1 lit1-tk-luc reporter, luminescence; % of 3 µM dafachronic acid response | activation, % at 6.8 µM | 370,000 compounds, 1% hits;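 active = activation above the mean over all tested compounds plus 3 SD, cut at about 0.9% in these data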
DAX1 inh-2: DAX1 (NR0B1) inhibition, primary screen; 370,000 compounds, 1.1% hits; HEK293T StAR-luciferase reporter, SF-1/DAX-1 repression relief; AID 652010; inhibition, % at 6.8 µM;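 active = inhibition above the mean over all tested compounds plus 3 SD, cut at about 3.6% in these data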;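 also: higher inhibition means more luminescence from relief of DAX-1 repression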
LXR ag: activates human LXR-beta, counter-screen for hcDAF-12 agonists; shares compounds with hcDAF-12 act; HEK293 Gal4-LXR tk-luc reporter, luminescence, 24 h; normalized: DMSO 0%, positive control 100%; activation, % at 6.8 µM; 3,400 tested, under 10 active;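 active = mean percent activation of the reporter above a cutoff set as the average over tested compounds plus their standard deviation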
hcDAF12 conf: confirmation of H. contortus DAF-12 agonists; HEK293 hcDAF-12 lit1-tk-luc reporter, luminescence; % of Δ7-dafachronic acid response; shares compounds with hcDAF-12 act; activation, % at 6.8 µM; 3,400 compounds, 61% hits; AID 743032;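 active = mean activation across triplicate tests above the threshold derived from the earlier primary screen, cut at about 5.5% in these data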
Each line names hits and unclear results; the compound was inactive in the other large screens (follow-up assays come after a bar, where shown).

c1ccc(N2CC3COc4ccccc4C3=N2)cc1 (stereo not given)	hcDAF-12 act 16, hgDAF12 agonist 20, ssDAF-12 act 2.8, DAX1 inh-2 3.9 | LXR ag inactive | hcDAF12 conf 14
O=C(NCCc1c[nH]c2ccccc12)c1ccc2nc[nH]c2c1	none
O=C(/C(=C(\[O-])c1ccccc1)[n+]1ccc2ccccc2c1)c1ccccc1	hcDAF-12 act 8.1 | LXR ag inactive | hcDAF12 conf inactive
O=C(Nc1ccc2c(c1)OCCO2)C(=O)NC1CC1	hcDAF-12 act 6.8 | LXR ag inactive | hcDAF12 conf inactive
O=[N+]([O-])c1ccccc1CSc1nc2ccccc2o1	hcDAF-12 act 6.7 | LXR ag inactive | hcDAF12 conf inactive
Cc1cc(NS(=O)(=O)c2ccc(NC(=O)CSc3nnc(-c4ccncc4)n3Cc3ccco3)cc2)nc(C)n1	none (no result: DAX1 inh-1)
CCCCOCCCNC(=O)C[C@@H]1C(=O)N(Cc2ccc(OC)cc2)/C2=C/CCCCC[C@@]21C(=O)OCC	none (no result: DAX1 inh-1)
CCCn1c(=O)c2ccccc2n2c(SCc3nc4ccccc4s3)nnc12	hcDAF-12 act 9.5, ssDAF-12 act 1.1, DAX1 inh-2 3.7 | LXR ag inactive | hcDAF12 conf 7.3
CC(=O)Oc1ccc(C(=O)[C@H]2[C@H]3C(=O)N(c4ccccc4)C(=O)[C@H]3[C@@H]3C=CC=NN32)cc1	hcDAF-12 act 8.1 | LXR ag inactive | hcDAF12 conf inactive
CC1(C)CC(=O)c2ccc(OCc3ccc([N+](=O)[O-])cc3)cc2O1	hcDAF-12 act 17, ssDAF-12 act 1.2 (no result: DAX1 inh-1) | LXR ag inactive | hcDAF12 conf 11
C[C@@H]1CCN(C2CC2)S(=O)(=O)c2ccc(N3CC[C@@H](O)C3)cc2O1	none (no result: DAX1 inh-1)
O=C(O)c1ccc(NS(=O)(=O)c2ccc(Cl)c(C(=O)Nc3ccccc3)c2)cc1	none
FC(F)(F)c1ccccc1Cc1c(-c2cccc(Cl)c2)nc2ccc(Br)cn12	none (no result: DAX1 inh-1)
CN(Cc1nc2ccccc2c(=O)[nH]1)C(=O)c1ccc(S(=O)(=O)N(C)C)cc1	none
COc1ccc(-c2nc3c4ccccc4ccn3c2Cc2ccccc2)cc1OC	hcDAF-12 act 11, ssDAF-12 act 2.8 (no result: DAX1 inh-1) | LXR ag inactive | hcDAF12 conf 9.9
CN(CC(=O)Nc1ccccc1Cl)C(=O)c1ccc(N2CCCCCC2)c([N+](=O)[O-])c1	none
COc1ccc(Cc2c(-c3ccc(C#N)cc3)nc3c4ccccc4ccn23)c(C)c1	none (no result: DAX1 inh-1)
CC(C)C[C@H]1COc2cccc(N3CCSCC3)c2S(=O)(=O)N1C	none (no result: DAX1 inh-1)
CCCC(=O)Nc1ccc(-c2nc3cc(C)ccc3o2)cc1	hcDAF-12 act 12, hgDAF12 agonist 13, ssDAF-12 act 1.7, DAX1 inh-2 3.9 | LXR ag inactive | hcDAF12 conf 8.4
COc1ccc(CNC(=O)N(C)C[C@@H]2OCc3ccccc3-c3c(n(C)c4ccccc34)C(=O)N([C@@H](C)CO)C[C@@H]2C)cc1	none (no result: DAX1 inh-1)
COc1ccc(-c2nc3ccccc3c(=O)n2CCOc2ccccc2C)cc1	DAX1 inh-1 6.9, hcDAF-12 act 6.6 | LXR ag inactive | hcDAF12 conf inactive
COc1ccccc1C(=O)NC(=S)Nc1ccccc1N1CCCC1	hcDAF-12 act 7.1 | LXR ag inactive | hcDAF12 conf 7.6
COC(=O)c1sc(-c2ccc(C(C)(C)C)cc2)cc1NC(=O)c1ccccc1C(=O)O	hcDAF-12 act 6.8, hgDAF12 agonist 12, ssDAF-12 act 1.5 | LXR ag inactive | hcDAF12 conf inactive
COc1cccc(N(C)C(=O)[C@@H](C)[C@@H](O)c2ccc(Cl)cc2)c1	none (no result: DAX1 inh-1)
Cn1c(SCc2nc3ccccc3s2)nnc1-c1cccs1	hcDAF-12 act 7.1, ssDAF-12 act 1.5 | LXR ag inactive | hcDAF12 conf inactive
O=C(Nc1ccc(N2CCOCC2)cc1)c1ccncc1	none
CCc1ccc(/C=C/C(=O)NC2=NCCS2)cc1	none (no result: DAX1 inh-1, DAX1 inh-2)
O=C(c1ccco1)c1coc2c1cc(O)c1ccccc12	hcDAF-12 act 7.9, ssDAF-12 act 1.0 | LXR ag inactive | hcDAF12 conf 6.1
COc1ccc(C(=O)Nc2nc(-c3cccs3)c(NC(C)=O)s2)cc1	none
CCOC(=O)[C@]12CCCC=C1N(Cc1ccc(OC)cc1)C(=O)[C@@H]2CC(=O)NCCCN1CCCC1=O	none (no result: DAX1 inh-1)
COc1ccc(C(=O)OCC(=O)c2ccc[nH]2)c(OC)c1	hcDAF-12 act 6.7 | LXR ag inactive | hcDAF12 conf inactive
Cc1ccsc1/C=C1\CCc2ccccc2C1=O	hcDAF-12 act 12, ssDAF-12 act 1.4 | LXR ag inactive | hcDAF12 conf 14
CC(C)CN1C(=O)[C@]2(CC(=O)N(C)C2c2ccccc2)c2cc(-n3cc(C4=CCCCC4)nn3)ccc21 (stereo not given in full)	none (no result: DAX1 inh-1)
COc1cccc(CC(=O)N2CCC(n3nccc3NC(=O)C3CCOC3)CC2)c1 (stereo not given)	hcDAF-12 act 6.9 | LXR ag inactive | hcDAF12 conf inactive
CN(C)N1C(N)=C(C#N)C(c2ccccc2)C2=C1CC(C)(C)CC2=O (stereo not given)	none
COC(=O)[C@]12C[C@H](CC(=O)NCc3ccc(C)o3)C(=O)N(Cc3cccc4ccccc34)C1=C[C@H](C(C)(C)C)O[C@@H]2C	none (no result: DAX1 inh-1)
O=[N+]([O-])c1ccc2cn[nH]c2c1	hcDAF-12 act 8.3 | LXR ag inactive | hcDAF12 conf inactive
O=C(Nc1nccs1)C(=O)c1c[nH]c2ccccc12	hcDAF-12 act 6.5, ssDAF-12 act 1.8 | LXR ag inactive | hcDAF12 conf 8.0
COC(=O)[C@]12C[C@H](CC(=O)N3CCC(c4ccccc4)CC3)C(=O)N(Cc3ccco3)C1=C[C@H](COCc1ccccc1)O[C@@H]2C	none (no result: DAX1 inh-1)
O=C(CCSc1nnc2ccccn12)Nc1ccc(F)cc1	none
COC(=O)c1sccc1NC(=O)c1ccccc1	none
COc1ccc(C2CC(c3cccs3)=Nc3ccccc3S2)cc1 (stereo not given)	hcDAF-12 act 8.6 | LXR ag inactive | hcDAF12 conf inactive
CCc1ccc(-c2nc(-c3ccncc3)no2)cc1	hcDAF-12 act 8.2, hgDAF12 agonist 11 | LXR ag inactive | hcDAF12 conf 8.3
Cc1csc(-c2ccc3cc(Cl)cc(Cl)c3n2)n1	hcDAF-12 act 10 (no result: DAX1 inh-1) | LXR ag inactive | hcDAF12 conf 11
C#CCn1c2ccccc2c2nc3ccccc3nc21	hcDAF-12 act 7.1 | LXR ag inactive | hcDAF12 conf inactive
O=C(O)c1ccc(N/N=C/c2cc(Br)cs2)cc1	hcDAF-12 act 12, ssDAF-12 act 1.0 | LXR ag inactive | hcDAF12 conf 9.0
